Screening data deposited in PubChem by National Center for Advancing Translational Sciences (NCATS).
GLP-1R agonist – agonists of human GLP-1 receptor; 380,000 compounds, 0.007% hits; Potency, µM (doses to about 45.6 µM), hits mostly activators; AID 624172; HEK293 GLP-1R CRE-luciferase, luminescence, 4-6 h; cells express a hypersensitive GLP-1R form
HEK293 tox – cytotoxicity counter-screen for GLP-1 receptor inverse agonists; HEK293 cAMP-luciferase reporter cells, luminescence, 24 h; Potency, µM (series often up to 38.3 µM), usual class: inhibitors; 410,000 compounds, 0.13% hits; AID 624418;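 also: loss of luciferase light is scored as toxicity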
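Compound-treated cells are incubated 24 hr at 37 deg C under 5% CO2 after a 12 hour attachment period, then luciferase detection reagent is added and luminescence is measured following 12 min at room temperature; lowered signal indicates toxicity.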
p53 reactivator – re-activators of mutant p53; H1299 p53-A138V BP100-luciferase reporter, luminescence, 24 h; Potency, µM (titrated, usually from 92.2 µM), actives largely listed as activators; 320,000 compounds, 0.063% hits; also: nearly all actives have a fitted effect of over 45% in size
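H1299 (p53-null), stable ts p53-A138V + BP100-Luc; 1000 cells/well, Opti-MEM/10% FBS; cpd 4 pt, 1:5; 24 h, 37 deg C, 5% CO2; detection reagent 10 min RT; luminescence.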
ClpP mod – qHTS Assay for Activators of ClpP; purified B. subtilis ClpP, FRET peptide cleavage, 20 min; ATP-dependent Clp protease proteolytic subunit (Bacillus subtilis (strain 168)), P80244; 340,000 compounds, 1.9% hits; Potency, µM (highest dose often 57.5 µM); AID 651965, 2013; active = well fitted falling curve with a large enough effect; inconclusive = small, poorly fitted or top-dose-only effect; inactive = no such curve, though single readings can be large or run the other way; also: the source files actives as falling curves though it sought activators and does not explain the sign; nearly all actives have a fitted effect of over 65% in size
Target sequence (P80244 whole entry, looked up): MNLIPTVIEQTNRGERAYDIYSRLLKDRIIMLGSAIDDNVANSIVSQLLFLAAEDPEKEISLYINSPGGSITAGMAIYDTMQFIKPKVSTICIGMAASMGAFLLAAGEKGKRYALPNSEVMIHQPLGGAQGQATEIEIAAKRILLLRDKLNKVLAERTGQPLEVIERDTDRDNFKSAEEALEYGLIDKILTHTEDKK
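Buffer: 100 mM Tris/HCl pH8, 100 mM KCl, 0.05% low protease BSA, 2.5% glycerol, 0.01% Tween-20. ClpP 10 microg/mL final; 20 min RT; delta FRET normalized to ADEP and DMSO controls.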
LDHA inh – inhibitors of human lactate dehydrogenase A; P00338; purified LDHA, NADH/diaphorase-resazurin fluorescence; active compounds read low; activity change, % (values are at about 110 or 230 µM); 480,000 compounds, 0.15% hits; AID 1347041; in the data active = activity change below about -30%; inconclusive = mostly about -25% to -30%
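Remaining NADH was detected by diaphorase (0.133 mg/mL) converting 37 µM resazurin to fluorescent resorufin, read at 0 and 20 minutes. The preceding 5-minute room-temperature reaction used 2 nM LDHA, 0.2 mM sodium pyruvate and 0.06 mM NADH at pH 7.4.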
GLP1R inv ag – inverse agonists of human GLP-1 receptor. HEK293 GLP-1R CRE-luciferase, luminescence, 24 h; GLP-1R form is constitutively active. Potency, µM (doses to about 38.3 µM), usual class: inhibitors. 410,000 compounds, 1.6% hits. AID 624417; also: nearly all actives have a fitted effect of over 55% in size
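GLP-1R inverse agonism mode: basal reporter luminescence in engineered HEK293 cells measured after one day of compound exposure at 37 deg C, with a 12 min room-temperature detection step.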
A number is an active result; - = inactive; ? = inconclusive; . = no result shown; [ ] = remark or other dose. Only some compounds are listed: those with a hit (about 2.9% of all), similar ones and a draw of the others. Unless noted, calls follow the shape of the dose curve; as a rule, active = well fitted curve in the direction sought with a large enough effect; inconclusive = small, poorly fitted or top-dose-only effect, or another doubt; inactive = no such curve, though single readings can be large; an effect the other way counts as inactive or inconclusive.

SMILES | GLP-1R agonist | HEK293 tox | p53 reactivator | ClpP mod | LDHA inh | GLP1R inv ag
O=C(Oc1cccc(/C=N/Nc2nc(Nc3ccccc3)nc(N3CCOCC3)n2)c1)c1ccco1 | - | - | - | - | - | 1.8µM
O=[N+]([O-])c1ccc(O)c(/C=N/Nc2nc3ccccc3[nH]2)c1 | - | ? | 25.1µM | - | - | ?
Cc1c(C)n(Cc2ccccc2)c2ccc(C(=O)NCCCN3CCOCC3)cc12 | - | - | - | - | - | 1µM
CN(C)S(=O)(=O)c1cccc(-c2cn3ccccc3n2)c1 | - | - | - | ? | - | -
CCCC(=O)Nc1cccc(NC(=O)c2cccc([N+](=O)[O-])c2C)c1 | - | - | - | 11µM | - | ?
CCOc1ccccc1NC(=S)/C(=C(\[O-])c1ccc2c(c1)OCCO2)[n+]1ccc(CC)cc1 | - | - | - | - | - | ?
CCN1CCN(c2oc(-c3ccc(COc4ccc(C)cc4)o3)nc2C#N)CC1 | . | - | . | 32µM | - | ?
COC(=O)c1ccccc1NC(=O)c1cc2sccc2n1C | - | - | - | 32µM | - | -
O=C(NCc1nc(-c2ccc(C(F)(F)F)cc2)no1)c1cccs1 | - | - | - | - | - | 10µM
COc1cccc(CNC(=O)CSc2nc(=O)n(Cc3ccncc3)c3c2CCC3)c1 | - | - | - | 13µM | - | -
O[C@@H]1CN(CC2CCCCC2)[C@@H](c2ccccc2)C[C@H]1n1cc(C2CC2)nn1 | - | - | . | - | - | -
COc1ccc(-c2cc(-c3cccs3)c(C#N)c(SCC(=O)NCc3ccco3)n2)cc1 | - | - | - | ? | - | -
COC(=O)c1cc2c(ccn2-c2ccc(F)cc2)n1Cc1ccc(OC)cc1 | - | -[1.53 µM] | - | 22µM | - | ?
COc1ccc(CNC(=O)c2cccc(N(C)C)c2)cc1 | - | - | - | - | - | -
Cc1ccc(N/C=C/C(=O)c2ccc(Cl)cc2Cl)cc1C | . | . | . | . | - | .
CCC(CO)Nc1ncnc2c1cnn2-c1ccc(C)cc1 (centres undefined) | . | - | . | 28µM | - | ?
O=C(C(=O)N1CCCc2ccccc21)N1CCCc2ccccc21 | - | - | - | . | - | -
CC(C)(C)c1cc(C(=O)NCCN2CCCC2)cc(C(C)(C)C)c1 | - | - | - | . | - | 13µM
N#Cc1c(N)n(CCNC(=O)c2ccc(Cl)cc2)c2nc3ccccc3nc12 | - | - | - | 3.2µM | - | -
CC1CC2(NC(=O)NC2=O)C(C)CN1C (centres undefined) | - | - | - | 25µM | - | -
O=[N+]([O-])c1cc(C(F)(F)F)ccc1N1CCCNCC1 | - | -[7.66 µM] | - | - | - | -[7.66 µM]
O=[N+]([O-])c1cc(S(=O)(=O)C(F)(F)F)ccc1Sc1nc2ccccc2[nH]1 | - | ? | - | 25µM | - | -
O=C(CSc1ccc(-c2cccc([N+](=O)[O-])c2)nn1)N1CCCCCC1 | - | - | - | . | - | -
Cc1ccc2cc3c(nc2c1)N(Cc1ccco1)CC3 | - | - | ? | 28µM | - | ?
CC1=CCC(C(=O)N/N=C/c2cccs2)C(c2ccc(F)cc2)C1 (centres undefined) | - | - | - | - | - | 10µM
SMILES | GLP-1R agonist | HEK293 tox | p53 reactivator | ClpP mod | LDHA inh | GLP1R inv ag
O=C(NCc1ccccc1CN1CCCC1)c1ccc(S(=O)(=O)Nc2ccccc2)cc1 | - | - | . | - | - | 13µM
C/C(=N\NC(=O)C1CC1)c1cccc(N)c1 | . | . | . | . | - | .
CCOC(=O)c1cc(Cl)c2c(ccc3ccccc32)n1 | - | - | . | - | - | -
O=C(COc1ccccc1)NC(NC(=S)Nc1ccccc1C(=O)O)C(Cl)(Cl)Cl (centres undefined) | - | - | - | 35µM | - | -
O=C(NCC(c1ccco1)N1CCCC1)c1sc2ccccc2c1Cl (centres undefined) | - | - | - | - | - | -
Cc1ccc(N/N=C(\C#N)C(N)=S)cc1C | - | ? | - | - | - | 0.28µM
COc1ccc(CCNCC(=O)Nc2ccc(C)c(Br)c2)cc1OC | - | - | . | . | - | 11µM
O=C(CCS(=O)(=O)Cc1ccccc1)Nc1nc2c(s1)CCCC2 | - | - | - | - | - | -
